Reference: PubChem BioAssay AID1224852 (National Center for Advancing Translational Sciences (NCATS), 2016)
Results filed as inconclusive are left out. Active and inactive are the calls of the source. Calls come from the whole dose curve; as a rule, active = well fitted curve in the direction sought with a large enough effect (not every such curve was filed as active); inconclusive = small, poorly fitted or top-dose-only effect, or effect the other way, or another doubt; inactive = no such curve, though single readings can be large or run the other way.

Experiment: Cell viability assay for measurement of the protective activity of small molecules against cell death caused by Zika virus infection in human neural progenitor cells (hNPCs)
Conditions: hNPC ZIKV-induced death protection, ATP luminescence, 72 h; series mostly up to 46.1 µM
Excerpt: National Center for Advancing Translational Sciences [NCATS] Johns Hopkins University School of Medicine Florida State University Assay Overview: Zika virus infection causes cell death in certain cell types including human neural progenitor cells (hNPCs), astrocytes, and astrocytoma cell line (SNB-19). This cell viability assay measures the ATP content (level) in human neural progenitor cells (hNPCs) using a luminescence readout that is proportional to viable cell numbers. Decrease in the luminescence signal after Zika virus infection indicates the cell death caused by Zika virus. Small molecule inhibitors […] the decreased luminescence signal after Zika virus infection, indicating the protective effect of that small molecule on the cell death caused by Zika virus infection. This observed protective effect of small molecules against Zika virus induced cell death may result from inhibition of virus replication or cellular response to the virus infection.
Assay Protocol Summary: The medium for hNPCs consists of DMEM/F12, N2 supplement (ThermoFisher, Cat.# 17502048), NEAA (ThermoFisher, Cat. # 11140050), 2 ug/ml heparin, 2 uM cyclopamine, and B27 (ThermoFisher, Cat. # 17504044). The ATP content assay kit (PerkinElmer, Cat.# 6016731) was used to determine cell viability. The reagent was reconstituted and prepared as described by the manufacturer. Cells were seeded in 384- or 1536-well assay plates and cultured at 37 C with 5% CO2 for 16 to 20 hours. The typical cell seeding density in the 1536-well plate assay is 350 cells/well in 3 ul medium for hNPCs in the tissue cultured treated/PDL coated plates. Compounds were added to cells and incubated for one hour before addition of ZIKV solution to cells (2 FFU/cell). After incubation at 37 C with 5% CO2 for 72 hours, the reagent mixture of the ATP content assay kit was added to each well, followed by incubation at room temperature for 10 minutes. The luminescence intensity of the assay plates was measured using a ViewLux plate reader (PerkinElmer). […] The percentage inhibitions of the decreased cell viability by small molecule inhibitors were then calculated.
With `c1ccc2[nH]c(-c3cscn3)nc2c1` the outcome was “inactive”. In the case of `COc1ccc(NC(=O)/C=C/c2ccc(Cl)cc2)cc1`, the outcome is reported as “inactive”. For `CC(C)c1ccc2oc3nc(N)c(C(=O)O)cc3c(=O)c2c1`, the outcome was “inactive”. In the case of `O=C(Nc1cc2cc[nH]c2cn1)c1ccccc1`, the outcome is reported as “inactive”. For `O=C(Nc1ccc(OC(F)(F)F)cc1)c1sccc1NCc1ccnc2ccccc12`, the outcome was “inactive”. With `CN(C)c1ccc(/C=C2\C(=O)Nc3ccccc32)cc1` the outcome was “inactive”. With `N#CC1(c2ccc(NC(=O)c3cccnc3NCc3ccncc3)cc2)CCCC1` the outcome was “inactive”. With `O=C(OCc1ccccc1)c1ccc(O)cc1` the outcome was “inactive”. In the case of `O=C(/C=C/c1ccccc1)NCCO`, the outcome is reported as “inactive”. In the case of `COc1cc(NC(C)CCCN)c2ncccc2c1` (stereo not given), the outcome is reported as “inactive”. In the case of `COc1ccc2nc(NC(=O)Nc3ccccc3)sc2c1`, the outcome is reported as “inactive”. In the case of `Nc1c(S(=O)(=O)O)cc(Nc2ccc(Nc3nc(Cl)nc(Nc4ccc(S(=O)(=O)O)cc4)n3)c(S(=O)(=O)O)c2)c2c1C(=O)c1ccccc1C2=O`, the outcome is reported as “inactive”. With `CN1CCN(c2cc3c(nn2)Oc2ccccc2N3C)CC1` the outcome was “inactive”. In the case of `CCCSc1ccc2nc(NC(=O)OC)[nH]c2c1`, the outcome is reported as “inactive”. For `O=C(O)c1cccc(-c2noc(-c3ccccc3F)n2)c1`, the outcome was “inactive”. With `Nc1ccc(N=Nc2ccccc2)c(N)n1` the outcome was “inactive”. For `O=C(Nc1ncc([N+](=O)[O-])s1)c1cccs1`, the outcome was “inactive”. For `O=c1c2ccccc2nc2n1CCc1c-2[nH]c2ccccc12`, the outcome was “inactive”. In the case of `CC(=O)Nc1ccc([C@H](C)C(=O)Nc2ncc(C(C)C)s2)cc1`, the outcome is reported as “inactive”. In the case of `C[C@@H](O[C@H]1OCCN(Cc2n[nH]c(=O)[nH]2)[C@@H]1c1ccc(F)cc1)c1cc(C(F)(F)F)cc(C(F)(F)F)c1`, the outcome is reported as “inactive”. With `CN(C)c1ccc(C(=C2C=CC(=[N+](C)C)C=C2)c2ccccc2)cc1` the outcome was “inactive”. For `CCCCCCOc1ccccc1C(N)=O`, the outcome was “inactive”. With `Cc1c(C(=O)O)c(O)cc2c1C(=O)c1c(O)c([C@@H]3O[C@H](CO)[C@@H](O)[C@H](O)[C@H]3O)c(O)c(O)c1C2=O` the outcome was “inactive”. In the case of `Cc1ccc(O)c(-n2nc3ccccc3n2)c1`, the outcome is reported as “inactive”. For `CCN1CCC(n2cc(CNc3cc(Cl)c4ncc(C#N)c(Nc5ccc(F)c(Cl)c5)c4c3)nn2)CC1`, the outcome was “inactive”. In the case of `CC(C)OC(=O)CCCC=CC[C@@H]1[C@H](C=C[C@@H](O)COc2cccc(C(F)(F)F)c2)[C@H](O)C[C@@H]1O`, the outcome is reported as “inactive”. With `CC(=NNC(=S)N1CCC1)c1ccccn1` the outcome was “inactive”. For `O=C1C(Cl)=C(NCCN2CCOCC2)C(=O)c2ncccc21`, the outcome was “inactive”. In the case of `OCc1ccc(-c2ccc(-c3ccc(CO)s3)o2)s1`, the outcome is reported as “inactive”. With `CC[C@@]1(O)C[C@H](O[C@H]2C[C@H](N(C)C)[C@H](O[C@H]3C[C@H](O)[C@H](O[C@H]4CCC(=O)[C@H](C)O4)[C@H](C)O3)[C@H](C)O2)c2c(cc3c(c2O)C(=O)c2c(O)cccc2C3=O)[C@@H]1C(=O)OC` the outcome was “inactive”. For `O=c1c(-c2ccc(O)cc2)coc2cc(OC3O[C@H](CO)[C@H](O)[C@H](O)[C@H]3O)cc(O)c12` (stereo not given in full), the outcome was “inactive”. With `CC(C)(C)OC(=O)CN(Cc1ccc(Cl)cc1)Cc1ccc([N+](=O)[O-])s1` the outcome was “inactive”. In the case of `CC=CC[C@@H](C)C(=O)[C@H]1C(=O)N[C@@H](C(C)C)C(=O)N(C)CC(=O)N(C)[C@@H](CC(C)C)C(=O)N[C@@H](C(C)C)C(=O)N(C)[C@@H](CC(C)C)C(=O)N[C@@H](C)C(=O)N[C@H](C)C(=O)N(C)[C@@H](CC(C)C)C(=O)N(C)[C@@H](CC(C)C)C(=O)N(C)[C@@H](C(C)C)C(=O)N1C`, the outcome is reported as “inactive”. With `CN(C)c1cc(NC(=O)CNC(C)(C)C)c(O)c2c1C[C@@H]1C[C@H]3[C@H](N(C)C)C(=O)C(C(N)=O)=C(O)[C@@]3(O)C(=O)C1=C2O` the outcome was “inactive”. In the case of `C=C1C(=O)[C@@]23C(CC[C@@H]1[C@H]2O)[C@@]12CO[C@]3(O)[C@@H](O)[C@@H]1C(C)(C)CC[C@@H]2O` (stereo not given in full), the outcome is reported as “inactive”. For `Oc1cc(O)cc(/C=C/c2ccc(O)c(O)c2)c1`, the outcome was “inactive”. In the case of `Nc1ccc2c(c1)CN1C(=O)c3ccccc3C1=N2`, the outcome is reported as “inactive”. With `COc1ccc(-c2cc(=O)c3c(O)cc(O)cc3o2)cc1O` the outcome was “inactive”. For `CC(C(=O)O)c1ccc(C(=O)c2ccccc2)s1` (stereo not given), the outcome was “inactive”. For `Clc1ccccc1-c1nc(-c2ccncc2)no1`, the outcome was “inactive”.
